According to PubChem BioAssay AID1159580 (chemical genetic matrix, 2015):
Several values for one entry are separate records, joined by “and”; a condition that tells them apart may be missing. Identical values can stand only once. Screen size: about 5,500 compounds; about 2,000 (36%) were called active. Inconclusive results (about 18%) are left out. Cut-off read from the data, not from the text of the source: active = normalized growth mostly below about 0.91 (no sharp cut-off); inconclusive = no clear call, values can overlap the other calls; inactive = mostly above about 0.92. Some of the results follow.

Assay: chemical genetic growth profiling, strain panel (AID 1159580);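 note: tested at 20 µM; growth read once vehicle control cultures reached saturation at 30 °C; 1 = growth at the plate median or of vehicle wells; lower values mean less growth of the strain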
Settings: S. cerevisiae deletion strains, growth OD
[1] = locus YHR030C, strain SLT2, active compounds read low
[2] = locus YHR079C, strain IRE1, active compounds read low
[3] = locus YJL095W, strain BCK1, active compounds read low
[4] = locus YJR066W, strain TOR1, active compounds read low
[5] = locus YLR113W, strain HOG1, active compounds read low
[6] = locus YMR263W, strain SAP30, active compounds read low
[7] = locus YMR307W, strain GAS1, active compounds read low
[8] = locus YNL183C, strain NPR1, active compounds read low
[9] = locus YOR231W, strain MKK1, active compounds read low
[10] = locus YPL241C, strain CIN2, active compounds read low
[11] = locus YPL256C, strain CLN2, active compounds read low

Measured: normalized growth

NCCCNCCCCNCCCN
inactive: locus YAL040C, strain CLN3, active compounds read low 0.997 | locus YCL061C, strain MRC1 (second series), active compounds read low 1.01 | locus YDR363W, strain ESC2, active compounds read low 1.02 | locus YER002W, strain NOP16, active compounds read low 1.02 | locus YGR078C, strain PAC10, active compounds read low 1.01 | [1] 1.01 | [2] 0.994 | [3] 0.98 | [4] 0.925 | [5] 0.975 | [6] 0.995 | [7] 1.01 | locus YNL128W, strain TEP1, active compounds read low 0.962 | locus YNL175C, strain NOP13, active compounds read low 0.978 | [8] 0.93 | locus YNL197C, strain WHI3, active compounds read low 0.992 | locus YNL224C, strain SQS1, active compounds read low 0.986 | locus YOR083W, strain WHI5 (second series), active compounds read low 0.994 | [9] 0.999 | [10] 1 | [11] 1.02

CC(C)=CC1C(C(=O)O)C1(C)C (stereo not given)
inactive: locus YAL013W, strain DEP1, active compounds read low 0.988 | locus YAL021C, strain ccr4, active compounds read low 0.989 | locus YAL026C, strain drs2, active compounds read low 0.962 | locus YAL030W, strain snc1, active compounds read low 0.976 | locus YBL061C, strain skt5, active compounds read low 0.963 | locus YBR009C, strain hhf1, active compounds read low 0.939 | locus YBR021W, strain FUR4, active compounds read low 1.03 | locus YBR023C, strain chs3, active compounds read low 0.966 | locus YBR171W, strain sec66, active compounds read low 0.96 | locus YBR229C, strain ROT2, active compounds read low 0.996 | locus YBR231C, strain swc5, active compounds read low 0.985 | locus YBR279W, strain paf1, active compounds read low 0.976 | locus YCL011C, strain gbp2, active compounds read low 0.962 | locus YCL016C, strain dcc1, active compounds read low 0.987 | locus YCL029C, strain bik1, active compounds read low 0.981 | locus YCL061C, strain MRC1, active compounds read low 0.987 | locus YCL069W, strain vba3, active compounds read low 0.972 | locus YCR088W, strain abp1, active compounds read low 0.983 | locus YDL005C, strain med2, active compounds read low 0.976 | locus YDL035C, strain GPR1, active compounds read low 0.998 | locus YDL040C, strain nat1, active compounds read low 0.965 | locus YDL074C, strain BRE1, active compounds read low 1.01 | locus YDL101C, strain DUN1, active compounds read low 1.02 | locus YDL185W, strain tfp1, active compounds read low 0.954 | locus YDL192W, strain arf1, active compounds read low 0.966 | locus YDR001C, strain nth1, active compounds read low 0.962 | locus YDR069C, strain doa4, active compounds read low 0.967 | locus YDR101C, strain arx1, active compounds read low 0.979 | locus YDR137W, strain rgp1, active compounds read low 0.97 | locus YDR150W, strain NUM1, active compounds read low 0.983 | locus YDR159W, strain sac3, active compounds read low 0.959 | locus YDR162C, strain NBP2, active compounds read low 1.08 | locus YDR195W, strain ref2 0.997 | locus YDR297W, strain sur2, active compounds read low 0.979 | locus YDR318W, strain mcm21, active compounds read low 0.977 | locus YDR334W, strain swr1, active compounds read low 0.976 | locus YDR335W, strain msn5, active compounds read low 0.977 | locus YDR388W, active compounds read low 0.98 | locus YDR392W, strain spt3, active compounds read low 0.883 | locus YDR502C, strain sam2, active compounds read low 1.01 | locus YEL003W, strain gim4, active compounds read low 0.971 | locus YEL037C, strain rad23, active compounds read low 0.966 | locus YEL061C, strain CIN8 (second series), active compounds read low 0.967 | locus YEL061C, strain CIN8, active compounds read low 0.996 | locus YER015W, strain faa2, active compounds read low 0.983 | locus YER016W, strain bim1, active compounds read low 0.982 | locus YER110C, active compounds read low 0.951 | locus YER111C, strain swi4, active compounds read low 0.972 | locus YER155C, strain BEM2 (second series), active compounds read low 0.972 | locus YER155C, strain BEM2, active compounds read low 0.999 | locus YER167W, strain BCK2, active compounds read low 0.997 | locus YFR010W, strain ubp6, active compounds read low 0.972 | locus YGL078C, strain dbp3, active compounds read low 0.991 | locus YGL086W, strain mad1, active compounds read low 0.967 | locus YGL167C, strain pmr1, active compounds read low 0.969 | locus YGL173C, strain kem1, active compounds read low 0.959 | locus YGL227W, strain vid30, active compounds read low 0.968 | locus YGL240W, strain doc1, active compounds read low 0.974 | locus YGL248W, strain PDE1, active compounds read low 1.04 | locus YGL253W, strain hxk2, active compounds read low 0.993 | locus YGR135W, strain pre9, active compounds read low 1 | locus YGR229C, strain SMI1, active compounds read low 1.05 | locus YGR252W, strain gcn5, active compounds read low 1.15 | locus YHR013C, strain ard1, active compounds read low 0.956 | locus YHR027C, strain rpn1, active compounds read low 0.973 | [1] 0.992 and 0.957 | locus YHR079C, strain IRE1 (second series), active compounds read low 0.988 | [2] 0.957 | locus YHR094C, strain hxt1, active compounds read low 0.968 | locus YHR129C, strain ARP1, active compounds read low 0.997 | locus YHR142W, strain chs7, active compounds read low 1.02 | locus YHR200W, strain rpn10, active compounds read low 0.979 | locus YIL066C, strain RNR3, active compounds read low 1.02 | locus YIL073C, strain SPO22, active compounds read low 0.967 | locus YIL125W, strain kgd1, active compounds read low 0.98 | locus YIR030C, strain dcg1, active compounds read low 0.979 | locus YJL092W, strain hpr5, active compounds read low 0.985 | locus YJL095W, strain BCK1 (second series), active compounds read low 0.985 | [3] 1.08 and 0.996 | locus YJL115W, strain asf1, active compounds read low 0.975 | locus YJL129C, strain trk1, active compounds read low 0.981 | locus YJL134W, strain LCB3, active compounds read low 0.99 | locus YJL154C, strain vps35, active compounds read low 0.96 | locus YJL164C, strain tpk1, active compounds read low 1.01 | locus YJL166W, strain qcr8, active compounds read low 0.979 | locus YJL168C, strain set2, active compounds read low 0.991 | locus YJL187C, strain SWE1 (second series), active compounds read low 1.04 | locus YJL187C, strain SWE1, active compounds read low 0.972 | locus YJR043C, strain POL32, active compounds read low 1.04 | [4] 0.905 | locus YKL009W, strain mrt4, active compounds read low 0.963 | locus YKL068W, active compounds read low 0.988 | locus YKL085W, strain MDH1 (second series), active compounds read low 0.971 | locus YKL085W, strain MDH1, active compounds read low 0.971 | locus YKL160W, strain elf1, active compounds read low 1.04 | locus YKL190W, strain CNB1, active compounds read low 0.991 | locus YKR001C, strain vps1, active compounds read low 0.973 | locus YKR026C, strain gcn3, active compounds read low 0.977 | locus YKR091W, strain srl3, active compounds read low 0.973 | locus YLL001W, strain dnm1, active compounds read low 0.999 | locus YLL026W, active compounds read low 0.982 | locus YLL041C, strain sdh2, active compounds read low 0.984 | locus YLR027C, strain aat2, active compounds read low 0.987 | locus YLR039C, strain RIC1, active compounds read low 1.04 | locus YLR058C, strain SHM2, active compounds read low 1.02 | locus YLR102C, strain apc9, active compounds read low 0.957 | [5] 1.04 | locus YLR221C, strain rsa3, active compounds read low 1 | locus YLR258W, strain gsy2, active compounds read low 0.963 | locus YLR262C, strain YPT6 (second series), active compounds read low 1 | locus YLR262C, strain YPT6, active compounds read low 1.04 | locus YLR268W, strain sec22, active compounds read low 0.972 | locus YLR320W, strain mms22, active compounds read low 0.989 | locus YLR330W, strain CHS5, active compounds read low 0.984 | locus YLR342W, strain FKS1 (second series), active compounds read low 1.03 | locus YLR342W, strain FKS1, active compounds read low 0.959 | locus YLR357W, strain rsc2, active compounds read low 0.963 | locus YLR370C, strain arc18, active compounds read low 0.976 | locus YLR371W, strain rom2, active compounds read low 0.968 | locus YLR384C, strain iki3, active compounds read low 0.981 | locus YLR418C, strain cdc73, active compounds read low 1.02 | locus YML016C, strain PPZ1, active compounds read low 0.999 | locus YML032C, strain rad52, active compounds read low 1 | locus YML120C, strain ndi1, active compounds read low 0.987 | locus YML124C, strain tub3, active compounds read low 0.973 | locus YMR058W, strain fet3, active compounds read low 0.966 | locus YMR078C, strain ctf18, active compounds read low 0.975 | locus YMR125W, strain sto1, active compounds read low 0.914 | locus YMR129W, active compounds read low 0.965 | locus YMR205C, strain PFK2, active compounds read low 0.932 | locus YMR223W, strain ubp8, active compounds read low 0.988 | locus YMR231W, strain pep5, active compounds read low 0.968 | [6] 1.01 | [7] 1.24 | locus YNL067W, strain RPL9B, active compounds read low 1.05 | locus YNL071W, strain lat1, active compounds read low 0.977 | locus YNL153C, strain GIM3, active compounds read low 1.05 | [8] 0.971 | locus YNL209W, strain ssb2, active compounds read low 0.977 | locus YNL233W, strain BNI4, active compounds read low 1.07 | locus YNL248C, strain rpa49, active compounds read low 1.01 | locus YNL250W, strain rad50, active compounds read low 0.965 | locus YNL271C, strain bni1, active compounds read low 0.973 | locus YNL298W, strain CLA4, active compounds read low 0.99 | locus YNL307C, strain MCK1, active compounds read low 0.988 | locus YNL322C, strain KRE1 (second series), active compounds read low 0.973 | locus YNL322C, strain KRE1, active compounds read low 0.998 | locus YNR049C, strain mso1, active compounds read low 0.966 | locus YNR052C, strain pop2, active compounds read low 0.972 | locus YOL006C, strain TOP1, active compounds read low 1.06 | locus YOL012C, strain htz1 1.34 | locus YOL147C, strain pex11, active compounds read low 0.989 | locus YOR001W, strain rrp6, active compounds read low 1.01 | locus YOR061W, strain CKA2, active compounds read low 1.01 | locus YOR069W, strain VPS5, active compounds read low 0.992 | locus YOR070C, strain gyp1, active compounds read low 0.985 | locus YOR080W, strain dia2, active compounds read low 0.965 | locus YOR083W, strain WHI5, active compounds read low 1.05 | locus YOR106W, strain vam3, active compounds read low 1.01 | locus YOR136W, strain idh2, active compounds read low 0.979 | locus YOR144C, strain elg1, active compounds read low 1 | locus YOR184W, strain ser1, active compounds read low 0.963 | [9] 0.954 | locus YOR265W, strain rbl2, active compounds read low 0.986 | locus YOR270C, strain vph1, active compounds read low 0.975 | locus YOR290C, strain snf2, active compounds read low 0.925 | locus YOR316C, strain cot1, active compounds read low 0.974 | locus YPL051W, strain arl3, active compounds read low 1 | locus YPL055C, strain LGE1, active compounds read low 1.06 | locus YPL078C, strain atp4, active compounds read low 1 | locus YPL106C, strain sse1, active compounds read low 0.972 | locus YPL240C, strain hsp82, active compounds read low 0.997 | [10] 0.998 | [11] 0.975 | locus YPR119W, strain clb2, active compounds read low 0.96 | locus YPR141C, strain kar3, active compounds read low 0.969 | locus YPR163C, strain tif3, active compounds read low 0.992 | locus YPR167C, strain met16, active compounds read low 0.941 | strain wtn01, active compounds read low 0.979
